Pol iota inh: qHTS for Inhibitors of Polymerase Iota; DNA polymerase iota (Homo sapiens), Q9UNA4; Pol iota fluorescent replication assay, 10 min; Potency, µM (series often up to 115 µM), for the others: at the top dose activity, negative = inhibition, usual class: inhibitors; hit rate 1% among 390,000; AID 588590, 2011; further: potency means the concentration at half of the fitted maximal effect
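Pol iota at 10 nM preincubated 15 min with compounds at room temperature; reaction started with fluorescent substrate, 50 nM final. Fluorescence read kinetically at 0 and 10 min; buffer-only wells as negative control.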
FEN1 inh: qHTS Assay for the Inhibitors of Human Flap endonuclease 1 (FEN1). Recombinant FEN1 flap cleavage, fluorescence, 15 min. P39748. hit rate 0.35% among 390,000. Potency, µM (top dose mostly 114 µM), inactives show at the highest dose activity change, negative = inhibition, most hits filed as inhibitors; further: potency means the concentration at half of the fitted maximal effect; on the % scale 0 is the no-effect control and ±100 the full control effect; nearly all actives have a fitted effect of over 65% in size
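Read-out was taken twice, immediately and after 15 min, following addition of 50 nM substrate to 10 nM FEN1 that had sat with test compound for 15 min at room temperature. Curves came from a four-parameter Hill model.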
Pol beta inh: qHTS Assay for Inhibitors of DNA Polymerase Beta; Pol beta primer extension/strand displacement, fluorescence kinetic; Potency, µM (titrated, usually from 114 µM), inactives show at the highest dose activity change, negative = inhibition, actives largely listed as inhibitors; hit rate 1.3% among 340,000; further: potency means the concentration at half of the fitted maximal effect; on the % scale 0 is the no-effect control and ±100 the full control effect
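Reaction started by 50 nM substrate onto compound-treated Pol beta (10 nM, 15 min preincubation, room temperature); plates read at 0 min and 10 min. Normalized concentration-effect data fitted by four-parameter Hill equation.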
WRN inhibitor: qHTS for Inhibitors of WRN Helicase; Bifunctional 3'-5' exonuclease/ATP-dependent helicase WRN (Homo sapiens), Q14191; WRN helicase unwinding, fluorescent forked duplex, kinetic; Potency, µM (doses to about 114 µM), for the others: top-dose activity change, negative = inhibition, actives largely listed as inhibitors; hit rate 0.46% among 360,000; AID 651768, 2012; further: potency means the concentration at half of the fitted maximal effect; on the % scale 0 is the no-effect control and ±100 the full control effect; nearly all actives have a fitted effect of over 55% in size
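Kinetic red-fluorescence monitoring (525/598 nm) tracks WRN helicase activity after 100 nM fluorophore-quencher forked duplex and 2 mM ATP are added to 20 nM enzyme pretreated 15 min at room temperature with compound.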
Pol kappa inh-1: qHTS for Inhibitors of Polymerase Kappa. DNA polymerase kappa (Homo sapiens), Q9UBT6. purified Pol kappa, fluorescent DNA synthesis assay, 10 min. Potency, µM (highest dose often 107 µM), for the others: top-dose activity, negative = inhibition, usual class: inhibitors. hit rate 0.53% among 400,000. AID 588579, 2011; further: potency means the concentration at half of the fitted maximal effect; on the % scale 0 is the no-effect control and ±100 the full control effect
Target sequence (Q9UBT6 whole entry, looked up): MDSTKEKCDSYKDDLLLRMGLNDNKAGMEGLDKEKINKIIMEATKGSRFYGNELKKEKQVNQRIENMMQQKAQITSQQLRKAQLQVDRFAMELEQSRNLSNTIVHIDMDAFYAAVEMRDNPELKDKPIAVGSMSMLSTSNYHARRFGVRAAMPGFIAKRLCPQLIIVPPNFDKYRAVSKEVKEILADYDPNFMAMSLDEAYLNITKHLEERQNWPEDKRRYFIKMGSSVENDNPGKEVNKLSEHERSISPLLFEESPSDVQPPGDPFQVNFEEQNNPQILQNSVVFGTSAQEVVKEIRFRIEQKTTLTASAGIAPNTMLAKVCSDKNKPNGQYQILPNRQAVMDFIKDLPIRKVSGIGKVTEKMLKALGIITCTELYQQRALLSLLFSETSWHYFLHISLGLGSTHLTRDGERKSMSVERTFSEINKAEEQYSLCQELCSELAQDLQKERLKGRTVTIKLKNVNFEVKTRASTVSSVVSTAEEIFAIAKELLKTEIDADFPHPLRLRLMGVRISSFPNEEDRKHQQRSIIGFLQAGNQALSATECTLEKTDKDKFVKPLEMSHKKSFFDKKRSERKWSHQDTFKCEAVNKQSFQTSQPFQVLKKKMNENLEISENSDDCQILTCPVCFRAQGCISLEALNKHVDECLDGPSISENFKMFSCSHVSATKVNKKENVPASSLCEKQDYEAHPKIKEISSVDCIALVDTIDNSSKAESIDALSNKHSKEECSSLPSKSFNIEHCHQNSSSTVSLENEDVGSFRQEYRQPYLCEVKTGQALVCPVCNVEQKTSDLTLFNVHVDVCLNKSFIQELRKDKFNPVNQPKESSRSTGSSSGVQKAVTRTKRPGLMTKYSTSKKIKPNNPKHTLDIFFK
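50 nM final substrate added after 15 min RT preincubation of 10 nM Pol kappa with compound; fluorescence read at 0 and 10 min.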
Pol eta inh-1: qHTS for Inhibitors of Polymerase Eta | DNA polymerase eta (Homo sapiens), Q9Y253 | recombinant Pol eta, fluorescent DNA replication assay | Potency, µM (highest dose often 114 µM), for inactives: at the highest dose activity change, negative = inhibition, actives largely listed as inhibitors | hit rate 1.2% among 390,000; further: potency means the concentration at half of the fitted maximal effect; on the % scale 0 is the no-effect control and ±100 the full control effect
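Fluorescent replication assay: 50 nM final substrate added after a 15 min room-temperature compound preincubation with 10 nM enzyme. Signal taken at 0 min and again at 10 min.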
GALK confirm: Confirmation Assay for Inhibitors of Human Galactokinase (GALK). shares compounds with Pol eta inh-1. purified GALK, Kinase-Glo ATP depletion luminescence. Potency, µM (series often up to 115 µM), for the others: top-dose activity, negative = inhibition, actives largely listed as inhibitors. hit rate 70% among 150
Redox cycling: Confirmatory Assay for Inhibitors of Human Galactokinase (GALK): Phenol-HRP redox assay counterscreen; shares compounds with Pol eta inh-1; Phenol red-HRP H2O2 redox cycling, absorbance 600 nm; Potency, µM (series often up to 115 µM), for inactives: at the top dose activity change, negative = H2O2 signal, usual class: inhibitors; hit rate 40% among 150
HEK293 tox: Secondary Assay for Inhibitors of Human Galactokinase (GALK): HEK-293 Cell Viability Assay | shares compounds with Pol eta inh-1 | HEK-293 viability, ATP luminescence (CellTiter-Glo), 24/48 h | Potency, µM (top dose mostly 46.1 µM), without a hit: at the highest dose activity change, negative = cytotoxicity, most hits filed as inhibitors | hit rate 10% among 170; further: potency means the concentration at half of the fitted maximal effect; on the % scale 0 is the no-effect control and ±100 the full control effect
Pol kappa inh-2: qHTS for Inhibitors of Polymerase Kappa: Confirmatory Assay for Cherry-picked Compounds | shares compounds with Pol eta inh-1 | purified Pol-kappa, fluorescent strand-displacement substrate | Potency, µM, usual class: inhibitors | hit rate 76% among 920; further: potency means the concentration at half of the fitted maximal effect
Pol eta inh-2: qHTS for Inhibitors of Polymerase Eta: Confirmatory Assay for Cherry-picked Compounds; shares compounds with Pol eta inh-1; Pol eta primer extension, TAMRA/BHQ fluorescence, 10 min; Potency, µM, actives largely listed as inhibitors; hit rate 64% among 2,600; AID 720502, 2013; further: potency means the concentration at half of the fitted maximal effect
* = called active by the depositor; ? = inconclusive; · = not tested or not shown; [ ] = dose if it differs, or a comment. Compounds with a hit are over-represented: about 2.4% of the library has one in this group of screens. The call rests on the fitted dose curve; in most records, active means well fitted curve in the direction sought with a large enough effect; inconclusive means small, poorly fitted or top-dose-only effect, or another doubt; inactive means no such curve, though single readings can be large; an effect the other way counts as inactive or inconclusive.

SMILES	Pol iota inh	FEN1 inh	Pol beta inh	WRN inhibitor	Pol kappa inh-1	Pol eta inh-1	Pol eta inh-2	others
Cc1c(F)c(F)c(COC(=O)C2C(/C=C(\Cl)C(F)(F)F)C2(C)C)c(F)c1F (stereo not given)	·	·	·	·	11.2%[60.1 µM]	·	·
CN[C@@H](Cc1c[nH]c2ccccc12)C(=O)O	·	·	·	·	-7.9%[19.4 µM]	·	·
C[C@@]12CCC(=O)C[C@@H]1CC[C@@H]1[C@@H]2CC[C@]2(C)C(=O)CC[C@@H]12	·	·	·	·	-5.6%[60.1 µM]	·	·
CCOc1ccc(/C=C2/C(=O)NC(=O)N(CCc3ccc(F)cc3)C2=O)cc1	-10.3%	-23.1%	-6.0%	-17.9%	-7.8%	-6.4%	·
COCCNC(=O)c1c(N)n(Cc2ccco2)c2nc3ccccc3nc12	5.6%	-7.7%	11.5%	-18.8%	-16.5%	-16.6%	·
Fc1ccc(C(OCCN2CCN(C/C=C/c3ccccc3)CC2)c2ccc(F)cc2)cc1	·	·	·	·	0.0%[19.4 µM]	·	·
Cc1ccccc1N1C(=O)NC(=O)/C(=C/c2ccc(N3CCOCC3)o2)C1=O	-18.9%	3.4%	?	-7.5%	-4.4%	-8.4%	·
O=[N+]([O-])c1ccc(Sc2nc3ccccc3o2)c([N+](=O)[O-])c1	11.2µM*	-4.8%	4.8%	?	-3.6%	50.1µM*	?
Cc1cc2c(C(C)C)c(O)c(O)c(C=O)c2c(O)c1-c1c(C)cc2c(C(C)C)c(O)c(O)c(C=O)c2c1O	2.51µM*	2.51µM*	0.562µM*	·	10.6µM*	·	·	GALK confirm=23.7µM*;Redox cycling=-9.4%;HEK293 tox=6.1%
Cc1c(N=Cc2c(O)n(Cc3ccco3)c(=O)[nH]c2=O)c(=O)n(-c2ccccc2)n1C	?	-12.7%	?	-10.2%[11.6 µM]	-28.8%	17.8µM*	?
O=C1Nc2ccccc2/C1=C/c1nc2ccccc2c(=O)n1-c1ccc(O)cc1	17.8µM*	?	?	?	?	?	?
O=C(Nc1ccc(Oc2ccc(Cl)cc2)c(Cl)c1)c1cc(I)cc(I)c1O	?	?	6.0%	-10.9%[11.6 µM]	-25.5%	?	?	Pol kappa inh-2=13.4*
CCN1C[C@]2(COC(=O)c3ccccc3N3C(=O)C[C@H](C)C3=O)CC[C@H](OC)[C@@]34[C@@H]5C[C@H]6[C@H](OC)[C@H]5[C@](O)(C[C@@H]6OC)[C@@](O)([C@@H](OC)[C@@H]23)[C@@H]14	·	·	·	·	-6.8%[19.4 µM]	·	·
Cc1ccccc1N1C(=O)/C(=C/c2ccco2)C(=O)NC1=S	·	·	0.316µM*	·	·	·	·	GALK confirm=?;Redox cycling=-25.5%;HEK293 tox=-0.6%
c1cc(CN2CC3(CCNCC3)C2)ccn1	·	·	·	·	-3.7%[60.1 µM]	·	·
C=C1[C@@H]2C[C@]3(C(CC2=O)[C@]24C5C[C@H]3[C@H]2N(CC)C[C@]5(C)CC[C@@H]4O)[C@@H]1O (stereo not given in full)	·	·	·	·	17.4%[60.1 µM]	·	·
COCCCn1c(N)c(C(=O)NCc2ccco2)c2nc3ccccc3nc21	82.5%	-10.0%	-34.8%	0.0%	-9.7%	-13.1%	·	GALK confirm=?;Redox cycling=-4.2%;HEK293 tox=?
Cn1cccc1/C=C1/C(=O)NC(=O)N(Cc2ccccc2)C1=O	15.8µM*	-9.3%	3.7%	?	79.4µM*	?	75.7*
O=C(OC1Cc2c(O)cc(O)cc2OC1c1cc(O)c(O)c(O)c1)c1cc(O)c(O)c(O)c1 (stereo not given)	·	·	·	·	0.562µM*	·	·	GALK confirm=9.43µM*;Redox cycling=-9.8%;HEK293 tox=-6.9%
CN1C(=O)C(=CN2CCN(C(=O)c3ccco3)CC2)C(=O)N(C)C1=S	3.2%	0.0%	37.7%	-7.1%	-2.3%	-5.4%	·
O=C1NC(=O)C(=Cc2ccc(SC3CCCCC3)o2)C(=O)N1	10µM*	?	20µM*	?	-90.5%	20µM*	47.8*
O=C1NC(=S)NC(=O)C12C(c1ccccc1)NC(=S)NC2c1ccccc1 (stereo not given)	20µM*	14.8%	0.6%	-26.0%	-6.4%	50.1µM*	?
NCCCNCCCCNCCCNC(=O)Cc1ccc(O)cc1	·	·	·	·	-3.3%[12 µM]	·	·
C[C@H]1C[C@H](C)C(=O)[C@@H]([C@H](O)CC2CC(=O)NC(=O)C2)C1	·	·	·	·	-4.2%[19.4 µM]	·	·
Cc1cccc(N2C(=O)NC(=O)/C(=C\c3ccc4c(c3)CCCN4Cc3ccccc3)C2=O)c1	?	-18.3%	-27.6%	236.9%[57.1 µM]	-1.0%	22.4µM*	?
CC(CN)CC(=O)O (stereo not given)	·	·	·	·	2.9%[19.4 µM]	·	·
O=C(N/N=C/c1c(O)n(Cc2ccco2)c(=O)[nH]c1=O)c1ccccc1O	28.2µM*	-18.3%	-29.0%	?	79.4µM*	14.1µM*	30.1*
O=C1NC(=S)NC(=O)C12C(c1ccc(F)cc1)NC(=S)NC2c1ccc(F)cc1 (stereo not given)	-17.1%	-13.0%	9.0%	-25.1%[57.1 µM]	-0.2%	39.8µM*	?
O=c1oc2ccccc2c(O)c1[C@H]1c2ccc(O)cc2Oc2c1c(=O)oc1ccccc21	-11.9%	-2.7%	6.9%	-12.3%[11.6 µM]	-19.1%	?	?
